About 18,000 (4.4%) of roughly 410,000 compounds were called active. About 7% were inconclusive and are not listed. For the sample, actives were picked, then their nearest neighbours and some compounds at random. A number with no mark means an inactive call. Cut-off read from the data, not from the text of the source: active = activity change below about -60%; inconclusive = no clear call, values can overlap the other calls; inactive = above about -39%.
Assay: qHTS Assay for inhibitors of the human cytomegalovirus (HCMV)
Conditions: HFF cells, HCMV-luciferase reporter, 72 h; at 57.5 µM; hits give low values
Summary of the method: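 Luciferase read-out from HCMV-luciferase-infected HFFs (MOI 1 PFU/cell) 72 h post infection at 37C; compounds added after 16 h cell attachment; activity normalized between buffer-only basal and Salinomycin (10uM) inhibitor controls.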
% is set by controls: 0 for no effect and ±100 for the full control effect.

Row | Structure (SMILES) | activity change, negative = inhibition
1 | CCC(C)N(C(=O)COC(=O)C1C(C(=O)OC)=C(C)NC(C)=C1C(=O)OC)C1CCS(=O)(=O)C1 (stereo unspecified) | -15.8%
2 | Cc1cccc(OCC(=O)NCCNC(=O)c2cccnc2)c1 | -66.9% (active)
3 | O=C(CNS(=O)(=O)c1ccc2ccccc2c1)Nc1ccc(F)c(F)c1F | 0%
4 | CC(=O)N1CCc2cc(S(=O)(=O)NC(Cc3ccccc3)C(=O)NCc3ccc(C)cc3)ccc21 (stereo unspecified) | -12.2%
5 | O=C(CSc1ccc(-c2ccco2)nn1)NCc1ccc2c(c1)OCO2 | -3.61%
6 | CCCCCCCC(=O)NC(Nc1ccccc1OC)C(Cl)(Cl)Cl (stereo unspecified) | -23.2%
7 | C/C(=N\OCC(=O)Nc1ccc(Br)cc1)c1cccs1 | -6.56%
8 | CCOC(=O)C1CCN(C(=O)COc2cccc3ccccc23)CC1 | -33.6%
9 | Cc1ccccc1OCC(=O)Nc1ccc(N2CCN(C(=O)C(C)C)CC2)c(Cl)c1 | 1.1%
10 | COc1ccc(N2CCC(CNC(=S)Nc3c(C)cccc3C)C2)cc1 (stereo unspecified) | 0%
11 | Cc1cccc(NC(=O)c2nnn(CC(=O)Nc3ccc(C(C)C)cc3)c2N)c1C | 3.95%
12 | CC1(C)C2CC=C(/C=N/NC(=O)c3ccc(Cl)cc3)C1C2 (stereo unspecified) | 23.1%
13 | O=C(c1ccc(Br)cc1)N(Cc1cccs1)c1ccc(F)cc1 | -5.5%
14 | Cc1oc2c(c1C(=O)Nc1ccc(F)c(F)c1)C1=NCCN1C=N2 | -2.2%
15 | CN=c1scc(-c2cc(OC)ccc2OC)n1/N=C/c1c(C)[nH]c2ccccc12 | -85.5% (active)
16 | CCC(C)N1C(=O)S/C(=C/c2ccc(Sc3nc4ccccc4[nH]3)o2)C1=O (stereo unspecified) | -91.5% (active)
17 | CC(=O)c1cccc(-c2cnc3c(NC=O)cc(-c4ccc(N5CCN(C)CC5)cc4)cn23)c1 | 19.8%
18 | CC(C)CNc1cccc2c1S(=O)(=O)N[C@H](C)CO2 | -8.73%
19 | CCCS(=O)(=O)NC(=O)C1(C)CCCN(C(=O)c2cc(C)on2)C1 (stereo unspecified) | 32.5%
20 | COCCCNC(=O)c1ccc(NC(=O)c2nsc3ccccc23)cc1 | 114%
21 | Cc1[nH]c2ccccc2c1[N+](=O)[O-] | 6.63%
22 | CCOc1ccc(N(Cc2ccccc2)C(=O)c2nc(S(C)(=O)=O)ncc2Cl)cc1 | -101% (active)

Row | Structure (SMILES) | activity change, negative = inhibition
23 | C=CCN1C=C(C(=O)c2ccccc2)C(=O)CC1 | -25.3%
24 | C=C1CCN([C@H](C(=O)NCc2cc(OC)c(OC)c(OC)c2)C(C)C)S(=O)(=O)c2ccccc21 | 9.82%
25 | CN(CC(=O)NCCN1CCOCC1)S(=O)(=O)c1ccc(F)cc1 | -13.5%
26 | CCCCC(=O)NC(c1ccc(OC)c(OC)c1)c1ccc2cccnc2c1O (stereo unspecified) | -103% (active)
27 | COc1ccc(-c2nn(CC(=O)NC3CCCC3)c3c2cnc2ccc(F)cc23)cc1 | 35.7%
28 | CCC(=O)N1CCc2cc(S(=O)(=O)NC(C(=O)NCCc3ccc(C)cc3)C(C)C)ccc21 (stereo unspecified) | 12.8%
29 | Cc1ccccc1-c1csc(C(O)c2cccc(Cl)c2)n1 (stereo unspecified) | -10.3%
30 | CS(=O)(=O)N(CC(=O)NCc1ccco1)c1ccc2c(c1)OCO2 | -9.98%
31 | CC(=O)Nc1ccccc1OC(=O)N1CCOCC1 | -15.8%
32 | COc1cccc(-c2nc(S(=O)(=O)c3ccc(C)cc3)c(NCc3ccccc3)o2)c1 | 2.24%
33 | Cc1nc(Nc2ccc(S(=O)(=O)N3CCCC3)cc2)c2nnn(Cc3ccccc3)c2n1 | -1%
34 | O=c1oc2ccccc2cc1-c1csc(Nc2ccc(O)cc2)n1 | -87.2% (active)
35 | CC1CC(C)CN(C(=O)CSc2nnc(CSc3ncccn3)n2C)C1 (stereo unspecified) | -15.8%
36 | CCc1nc(-c2cc(S(=O)(=O)N3CCN(c4ccc(OC)cc4)CC3)ccc2OC)no1 | 48.2%
37 | CC(Nc1ccc(-c2nc(-c3ccco3)no2)cc1[N+](=O)[O-])c1ccccc1 (stereo unspecified) | 41.2%
38 | COc1ccc(CNC(=O)CSCc2nc(-c3ccccc3F)oc2C)cc1 | -16%
39 | O=c1n(Cc2cccc(C(F)(F)F)c2)c2ccccc2c2nc(-c3ccccc3)nn12 | 26.8%
40 | CNc1nc2cnc(-c3ccsc3)cc2n1Cc1ccccc1 | 12.4%
41 | O=C(NCCC1=CCCCC1)c1ccc2c(c1)N(Cc1ccccc1F)C(=O)c1ccccc1S2(=O)=O | 2.55%
42 | COc1ccccc1N1CCN(C(=O)c2ccc(NC3=NC4CS(=O)(=O)CC4S3)cc2)CC1 (stereo unspecified) | -1.18%
43 | COc1ccc(Cc2nc3ccc(C(=O)NCc4ccccc4C)cc3o2)cc1 | -89.9% (active)
44 | Cc1ccc(Nc2c(-c3ccc(N(C)C)cc3)nc3nc[nH]n23)cc1 | -7.65%

Row | Structure (SMILES) | activity change, negative = inhibition
45 | Cc1ccc(C)c(OCC(=O)Nc2sc3c(c2C#N)CCCC3)c1C | -17.4%
46 | O=C(Nc1cccc(-c2cscn2)c1)C1CCN(Cc2ccsc2)CC1 | -33.6%
47 | COc1nc(OC)nc(N(C)CCO)n1 | -12.6%
48 | Cc1ccc(-c2nnc3c4ccccc4c(C)nn23)cc1NC(=O)c1cccc(Br)c1 | 35.9%
49 | COc1ccccc1-c1noc(-c2ccc(NCc3ccccc3)c([N+](=O)[O-])c2)n1 | 0.104%
50 | Cc1ccc(SCC(=O)Nc2ccc3oc(-c4ccccc4F)nc3c2)cc1 | 68.8%
51 | CCOC(=O)c1ccc(NC(=O)c2c(NCc3cccc(OC)c3)sc3c2CCC3)cc1 | -1.86%
52 | Clc1ccc(CSc2nncn3c2cc2occc23)cc1 | -20.2%
53 | CCc1ccc(NC(=O)CN2C(=O)CCSc3ccc(S(=O)(=O)N4CCCC4)cc32)cc1 | 14.8%
54 | COc1ccc(C(=O)NC(=S)NNC(=O)CCc2ccccc2)cc1 | -85.4% (active)
55 | CC1=NN(C(=O)CCc2ccccc2O)C(O)(C(F)(F)F)C1 (stereo unspecified) | -66% (active)
56 | COc1ccc(-c2nc3ccccc3c(=O)n2CCc2ccc(O)cc2)cc1 | -62% (active)
57 | Cc1ccccc1CNC(=O)C(=O)NCC(c1cccs1)S(=O)(=O)c1cccs1 (stereo unspecified) | -7.75%
58 | Cc1cc(C)c(-c2csc(NC(=O)CCCc3nc4ccccc4c(=O)[nH]3)n2)c(C)c1 | -72.6% (active)
59 | COc1ccc2c(c1)Cc1sc(NC(=O)c3ccccc3Br)nc1-2 | -70.4% (active)
60 | CC(=O)OC1CCC2(C)C(=CCC3C4CC(=O)N(O)C(=O)C4(C)CCC32)C1 (stereo unspecified) | 17.9%
61 | COc1cccc(C(=O)NC2=NC(c3ccc(N(C)C)cc3)CC(=O)N2)c1 (stereo unspecified) | 1.4%
62 | COc1cccc(CNc2nc(NCc3ccccc3OC)nc3ccsc23)c1 | -90.2% (active)
63 | CCc1ccccc1NC(=O)CN(C)S(=O)(=O)c1ccc2c(c1)c(=O)n(C)c(=O)n2C | 14.6%
64 | O=C(Nc1cccc2c1N(C(=O)c1ccco1)CCC2)c1ccco1 | -39.1%
65 | COc1ccccc1-c1ccnc2[nH]n(-c3ccccc3)c(=O)c12 | -8.55%
66 | CCOC(=O)c1c(C)oc2nc(C)nc(Nc3ccc(CC)cc3)c12 | 8.66%

Row | Structure (SMILES) | activity change, negative = inhibition
67 | O=C(NCC1CCCCC1)NCC1CCCCC1 | -74.2% (active)
68 | CCn1c(C(=O)Nc2cc(Cl)ccc2C)cc2sc(Cl)cc21 | -25.2%
69 | COc1ccc(S(=O)(=O)NCc2cccn2Cc2cccc(C)c2)cc1Cl | -8.25%
70 | CC(NC(=O)CCc1cn(Cc2ccccc2Cl)c2ccccc12)c1ccccc1 (stereo unspecified) | -11.3%
71 | CC1CCCN(Cc2nc3c(c(=O)n(C)c(=O)n3C)n2CC(=O)c2ccccc2)C1 (stereo unspecified) | -14.9%
72 | Clc1cccc(-n2ncc3c(NCCc4ccccc4)ncnc32)c1 | 41.5%
73 | COc1ccc(C(=O)Oc2ccc(-c3nnco3)cc2)cc1S(=O)(=O)N1CCOCC1 | -83.8% (active)
74 | O=C(Nc1nnc(C2=COCCO2)o1)c1ccc([N+](=O)[O-])s1 | -20.1%
75 | O=C(Nc1ncc2c(n1)-c1ccccc1OC2)c1ccc(Cl)cc1 | 16.2%
76 | COc1ccccc1C(=O)NC(=S)NC12CC3CC(CC(C3)C1)C2 | -36.1%
77 | O=C(COc1ccc(Cl)cc1)N(Cc1ccco1)Cc1ccco1 | -22.5%
78 | CC(C)Nc1nc(NCCOc2ccccc2Cl)c2sccc2n1 | -35.9%
79 | CCc1ccc(OCC(=O)N2CCN(CC(=O)Nc3ccccc3Cl)CC2)cc1 | 11.8%
80 | CC(C)N1C(=O)N(c2ccccc2)C(C)(O)CC1(C)C (stereo unspecified) | -26.6%
81 | COC(=O)C[C@H]1C=C[C@H](NC(=O)c2ccc(F)cc2)[C@@H](CO)O1 | 21.6%
82 | O=C(NCC1CCCO1)c1ccc(S(=O)(=O)Nc2ccc(F)cc2)cc1 (stereo unspecified) | -30.8%
83 | Cc1cccc(Nc2cc(C)nc(-n3nc(C)cc3C)n2)c1 | -83.8% (active)
84 | Cc1ccc2nc(-c3ccc(O)cc3)c(Nc3ccc4c(c3)OCO4)n2c1 | 27.1%
85 | COc1ccc(NS(=O)(=O)c2ccc(NC(C)=O)cc2)cc1OC | -79.8% (active)
86 | CC(C)c1ccc(C2CC(=O)N3CN(C4CCCCC4)CSC3=C2C#N)cc1 (stereo unspecified) | -5.74%
